# From PubChem BioAssay (EPA / NIEHS)
# Several values for one entry are separate records, joined by “and”; a condition that tells them apart may be missing. Identical values can stand only once. Inconclusive results are not listed. Some compounds were tested as several samples or in several runs, with calls that do not always agree. Activity calls are given as the source filed them. The calls were made as follows: active = hit-call score of the fitted dose curve at least 0.9, where 1 is the maximum; inconclusive = response in the unintended direction; inactive = score below 0.9.
# How the values were obtained:
# [1] = target: human Dopamine Transporter (DAT), SLC6A3 (gene 6531) (UniProt Q01959); assay: NVS_TR_hDAT: NovaScreen (NVS) Transporter Assay for human Dopamine Transporter (DAT) (AID 2283374);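 also: activity means loss of bound radioligand signal relative to DMSO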
# Procedure, shortened: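 Extracted human SLC6A3 protein incubated 1 h with radioligand and test chemical; bound fraction separated on filters and counted. Single 25 uM duplicate screen preceded concentration-response follow-up; positive and negative controls on every plate.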
# [2] = tested on: guinea pig Dopamine Transporter (DAT), gene 100714898; assay: NVS_TR_gDAT: NovaScreen (NVS) Transporter Assay for guinea pig Dopamine Transporter (DAT) (AID 2283369);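 also: active compounds lower bound radioligand signal relative to DMSO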
# Procedure, shortened: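 Radioligand displacement on membranes from guinea pig striatum, 2 h exposure, bound label counted by filtration and scintillation. Tested at 25 uM in duplicate, then actives in concentration series to 50 uM; DMSO as negative control.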
# [3] = target: Peroxisome proliferator-activated receptor gamma (Homo sapiens) (UniProt P37231); assay: NVS_NR_hPPARg: NovaScreen (NVS) Nuclear Receptor Binding Assay for human Peroxisome Proliferator-activated Receptor gamma (PPARg) (AID 2283370)
# Procedure, shortened: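 Fluorescence polarization readout of ligand binding to extracted human PPARg, measured at 2 h. Duplicate single-point screen at 25 uM, then concentration-series retesting; activity defined as signal loss versus DMSO.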
# [4] = tested on: rat Norepinephrine Transporter (NET), gene 83511; assay: NVS_TR_rNET: NovaScreen (NVS) Transporter Assay for rat Norepinephrine Transporter (NET) (AID 2283373)
# Procedure, shortened: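 Competitive radioligand displacement at the rat NET using forebrain membrane preparations, 1 h incubation, filter-based scintillation readout. Primary testing in duplicate at a single 25 uM concentration; confirmed actives retested across concentrations.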
# [5] = target: human Norepinephrine Transporter (NET), SLC6A2 (gene 6530) (UniProt P23975); assay: NVS_TR_hNET: NovaScreen (NVS) Transporter Assay for human Norepinephrine Transporter (NET) (AID 2283377);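 also: cell-free membrane protein extracted from CHO cells expressing human NET; displacement of radioligand from human NET seen as loss of scintillation signal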
# Procedure, shortened: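 In this cell-free binding screen, chemicals at 25 uM (duplicate) compete with a radioligand for CHO-derived human NET over 1 hour, with filter-based radiodetection.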
# [6] = target: human Adenosine Transporter (Adot), SLC29A1 (gene 2030) (UniProt Q99808); assay: NVS_TR_hAdoT: NovaScreen (NVS) Transporter Assay for human Adenosine Transporter (Adot) (AID 2283368)
# Procedure, shortened: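 Binding displacement on U937 extracted protein, read 1 h post-dose by filtration and scintillation counting. Primary duplicate test at 25 uM, then singleton concentration series with 50 uM top; DMSO baseline.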
# [7] = target: human Serotonin Transporter (SERT), SLC6A4 (gene 6532) (UniProt P31645); assay: NVS_TR_hSERT: NovaScreen (NVS) Transporter Assay for human Serotonin Transporter (SERT) (AID 2283372)
# Procedure, shortened: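 Human platelet membrane preparation; displacement of radioligand from serotonin transporter measured after 1 h by filtration and scintillation counting. Single 25 uM duplicate screen, then concentration series for actives, with DMSO as negative baseline.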
# [8] = target: rat Serotonin Transporter (SERT), Slc6a4 (gene 25553) (UniProt P31652); assay: NVS_TR_rSERT: NovaScreen (NVS) Transporter Assay for rat Serotonin Transporter (SERT) (AID 2283375)
# Procedure, shortened: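 Radioligand binding with competitive displacement on rat forebrain membrane preparations, counted by filtration and scintillation after 1 h. Primary single-point duplicates at 25 uM; active chemicals followed up in concentration-response. DMSO served as baseline.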
# [9] = target: Norway rat Vesicular Monoamine Transporter (VMAT2), neurotransmitter transporter, Slc18a2 (gene 25549) (UniProt Q01827); assay: NVS_TR_rVMAT2: NovaScreen (NVS) Transporter Assay for Norway rat Vesicular Monoamine Transporter (VMAT2), neurotransmitter transporter (AID 2283376);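 also: actives lower the bound radioligand signal below the DMSO level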
# Procedure, shortened: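 Binding endpoint from rat forebrain tissue, cell-free; 1 h incubation; filtered radioligand counted; 25 uM duplicate primary then dose series; DMSO negative control.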
# Chain of Norway rat Vesicular Monoamine Transporter (VMAT2), neurotransmitter transporter, Slc18a2 (gene 25549) (Q01827 whole entry, looked up): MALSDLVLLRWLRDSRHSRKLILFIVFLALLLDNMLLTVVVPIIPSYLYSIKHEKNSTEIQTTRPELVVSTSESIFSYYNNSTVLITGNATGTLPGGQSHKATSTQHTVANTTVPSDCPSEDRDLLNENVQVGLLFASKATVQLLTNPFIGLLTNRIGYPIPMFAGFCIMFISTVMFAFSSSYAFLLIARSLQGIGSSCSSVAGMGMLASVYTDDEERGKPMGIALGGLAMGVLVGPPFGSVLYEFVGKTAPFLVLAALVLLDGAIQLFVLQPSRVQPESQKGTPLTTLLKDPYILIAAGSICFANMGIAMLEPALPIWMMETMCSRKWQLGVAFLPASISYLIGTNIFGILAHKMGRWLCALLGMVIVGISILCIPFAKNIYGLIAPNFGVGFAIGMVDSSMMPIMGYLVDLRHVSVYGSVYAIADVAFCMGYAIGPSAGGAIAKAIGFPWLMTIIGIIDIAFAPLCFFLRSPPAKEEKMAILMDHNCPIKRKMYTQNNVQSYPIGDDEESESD
# Chain of human Adenosine Transporter (Adot), SLC29A1 (gene 2030) (Q99808 whole entry, looked up): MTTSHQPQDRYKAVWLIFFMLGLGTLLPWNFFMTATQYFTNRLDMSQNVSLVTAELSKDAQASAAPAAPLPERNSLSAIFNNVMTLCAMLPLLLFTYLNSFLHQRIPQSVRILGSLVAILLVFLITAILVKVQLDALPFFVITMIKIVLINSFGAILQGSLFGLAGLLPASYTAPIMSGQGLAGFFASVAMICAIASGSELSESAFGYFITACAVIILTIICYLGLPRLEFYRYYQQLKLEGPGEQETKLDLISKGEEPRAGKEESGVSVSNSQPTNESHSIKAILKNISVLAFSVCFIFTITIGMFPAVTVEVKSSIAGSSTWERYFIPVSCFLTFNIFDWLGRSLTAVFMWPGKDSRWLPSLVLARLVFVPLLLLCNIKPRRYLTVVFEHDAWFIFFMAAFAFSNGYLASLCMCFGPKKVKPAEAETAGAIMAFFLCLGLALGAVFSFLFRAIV
# Chain of human Dopamine Transporter (DAT), SLC6A3 (gene 6531) (Q01959 whole entry, looked up): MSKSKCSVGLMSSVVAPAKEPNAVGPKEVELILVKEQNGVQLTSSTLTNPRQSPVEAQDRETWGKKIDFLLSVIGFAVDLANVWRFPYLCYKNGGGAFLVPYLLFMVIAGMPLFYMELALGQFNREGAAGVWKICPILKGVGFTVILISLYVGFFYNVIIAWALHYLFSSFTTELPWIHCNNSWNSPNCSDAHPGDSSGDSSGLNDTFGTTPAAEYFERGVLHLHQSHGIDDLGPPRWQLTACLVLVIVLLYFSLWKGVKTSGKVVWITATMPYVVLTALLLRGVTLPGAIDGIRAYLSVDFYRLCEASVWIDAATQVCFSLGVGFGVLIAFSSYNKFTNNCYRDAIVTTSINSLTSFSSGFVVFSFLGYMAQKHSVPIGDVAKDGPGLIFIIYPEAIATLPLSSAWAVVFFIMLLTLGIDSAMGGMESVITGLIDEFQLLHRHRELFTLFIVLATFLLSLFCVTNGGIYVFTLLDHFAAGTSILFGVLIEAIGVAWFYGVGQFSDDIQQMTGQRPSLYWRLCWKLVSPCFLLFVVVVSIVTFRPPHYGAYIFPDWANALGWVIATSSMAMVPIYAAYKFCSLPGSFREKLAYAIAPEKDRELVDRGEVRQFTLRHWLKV
# Chain of Peroxisome proliferator-activated receptor gamma (Homo sapiens) (P37231 whole entry, looked up): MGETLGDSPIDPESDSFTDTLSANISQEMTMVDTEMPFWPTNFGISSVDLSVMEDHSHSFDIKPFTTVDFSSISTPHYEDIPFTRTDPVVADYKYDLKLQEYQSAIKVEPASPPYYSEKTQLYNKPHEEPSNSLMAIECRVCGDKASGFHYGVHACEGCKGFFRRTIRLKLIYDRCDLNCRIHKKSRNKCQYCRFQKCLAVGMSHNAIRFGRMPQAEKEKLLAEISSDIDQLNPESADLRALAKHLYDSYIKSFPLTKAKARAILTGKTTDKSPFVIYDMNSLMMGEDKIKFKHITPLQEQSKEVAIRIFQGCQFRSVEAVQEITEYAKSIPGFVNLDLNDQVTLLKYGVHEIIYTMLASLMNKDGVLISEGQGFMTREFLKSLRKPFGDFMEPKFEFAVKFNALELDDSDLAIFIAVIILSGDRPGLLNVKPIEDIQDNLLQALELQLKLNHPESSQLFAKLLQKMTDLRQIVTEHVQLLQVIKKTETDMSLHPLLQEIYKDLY
# Chain of human Norepinephrine Transporter (NET), SLC6A2 (gene 6530) (P23975 whole entry, looked up): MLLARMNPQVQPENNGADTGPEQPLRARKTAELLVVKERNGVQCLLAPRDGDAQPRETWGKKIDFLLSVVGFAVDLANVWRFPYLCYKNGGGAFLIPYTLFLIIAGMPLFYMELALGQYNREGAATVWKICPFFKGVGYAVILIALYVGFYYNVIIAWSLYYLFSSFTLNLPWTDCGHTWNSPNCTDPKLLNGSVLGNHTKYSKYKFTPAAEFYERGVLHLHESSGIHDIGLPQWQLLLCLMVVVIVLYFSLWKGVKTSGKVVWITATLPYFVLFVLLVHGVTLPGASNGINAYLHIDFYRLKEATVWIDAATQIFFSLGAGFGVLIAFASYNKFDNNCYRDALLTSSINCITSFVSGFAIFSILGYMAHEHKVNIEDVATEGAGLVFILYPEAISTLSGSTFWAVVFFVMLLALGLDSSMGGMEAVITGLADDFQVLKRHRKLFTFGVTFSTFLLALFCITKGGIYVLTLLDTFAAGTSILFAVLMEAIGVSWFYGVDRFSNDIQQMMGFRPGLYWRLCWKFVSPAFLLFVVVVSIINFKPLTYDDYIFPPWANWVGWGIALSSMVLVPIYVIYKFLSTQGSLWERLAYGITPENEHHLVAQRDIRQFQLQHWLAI
# Chain of rat Serotonin Transporter (SERT), Slc6a4 (gene 25553) (P31652 whole entry, looked up): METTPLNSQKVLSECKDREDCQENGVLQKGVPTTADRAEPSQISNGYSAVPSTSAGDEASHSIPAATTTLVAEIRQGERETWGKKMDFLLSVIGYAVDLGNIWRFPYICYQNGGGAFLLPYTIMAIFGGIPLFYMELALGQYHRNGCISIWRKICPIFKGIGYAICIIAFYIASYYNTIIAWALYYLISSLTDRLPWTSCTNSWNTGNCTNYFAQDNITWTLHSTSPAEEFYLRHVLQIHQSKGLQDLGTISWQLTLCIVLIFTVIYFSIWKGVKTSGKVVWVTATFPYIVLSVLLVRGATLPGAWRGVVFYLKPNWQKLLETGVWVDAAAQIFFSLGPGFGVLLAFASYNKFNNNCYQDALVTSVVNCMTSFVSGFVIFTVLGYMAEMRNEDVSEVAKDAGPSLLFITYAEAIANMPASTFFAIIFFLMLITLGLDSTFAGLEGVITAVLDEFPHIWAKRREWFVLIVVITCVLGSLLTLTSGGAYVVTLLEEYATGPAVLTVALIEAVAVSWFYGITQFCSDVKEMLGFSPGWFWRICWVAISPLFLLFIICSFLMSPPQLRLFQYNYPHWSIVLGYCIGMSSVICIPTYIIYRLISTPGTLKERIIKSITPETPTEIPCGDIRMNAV
# Chain of human Serotonin Transporter (SERT), SLC6A4 (gene 6532) (P31645 whole entry, looked up): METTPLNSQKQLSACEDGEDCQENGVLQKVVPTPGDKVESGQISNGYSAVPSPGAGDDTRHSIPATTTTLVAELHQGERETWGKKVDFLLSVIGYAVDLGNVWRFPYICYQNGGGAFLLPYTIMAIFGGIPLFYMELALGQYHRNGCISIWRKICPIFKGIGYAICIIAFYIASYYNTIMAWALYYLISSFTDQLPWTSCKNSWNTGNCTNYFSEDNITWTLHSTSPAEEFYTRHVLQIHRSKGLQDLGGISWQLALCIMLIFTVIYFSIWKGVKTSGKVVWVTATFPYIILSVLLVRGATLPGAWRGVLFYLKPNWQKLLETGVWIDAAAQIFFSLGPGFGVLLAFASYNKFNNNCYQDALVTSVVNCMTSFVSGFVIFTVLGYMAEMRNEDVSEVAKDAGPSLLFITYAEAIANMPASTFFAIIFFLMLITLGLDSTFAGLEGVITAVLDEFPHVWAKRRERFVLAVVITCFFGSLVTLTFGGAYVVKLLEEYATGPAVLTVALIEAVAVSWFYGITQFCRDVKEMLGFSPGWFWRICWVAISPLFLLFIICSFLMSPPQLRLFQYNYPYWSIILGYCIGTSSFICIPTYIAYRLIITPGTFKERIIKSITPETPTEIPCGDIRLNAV
compound,measurement,setting,value
COP(=S)(OC)Oc1ccc(SC)c(C)c1,AC50,[1],7.96 µM (active)
Oc1cc(Cl)ccc1Oc1ccc(Cl)cc1Cl,AC50,[2],25.5 µM (active) and 25 µM (active)
same,AC50,[3],11.6 µM (active) and 16.2 µM (active) and 6.67 µM (active)
same,outcome,[3],inactive
same,AC50,[4],13.7 µM (active) [middle of 4 runs]
same,AC50,[1],21.3 µM (active) [middle of 4 runs]
same,AC50,[5],585 nM (active) [middle of 4 runs]
CCCN(CCOc1c(Cl)cc(Cl)cc1Cl)C(=O)n1ccnc1,AC50,[6],8.65 µM (active)
same,AC50,[2],6.57 µM (active)
same,outcome,[3],inactive
same,AC50,[7],2.17 µM (active)
same,AC50,[1],6.06 µM (active)
same,AC50,[8],3.82 µM (active)
same,AC50,[9],7.49 µM (active)
same,AC50,[5],5.14 µM (active)
O=S1OCC2C(CO1)C1(Cl)C(Cl)=C(Cl)C2(Cl)C1(Cl)Cl (configuration not stated),AC50,[2],17.7 µM (active)
same,outcome,[3],inactive
same,AC50,[1],10.9 µM (active)
CCN(CC)C(=O)SCc1ccc(Cl)cc1,AC50,[1],7.71 µM (active)
Oc1ccc(Cl)cc1Cc1ccccc1,AC50,[6],39.8 µM (active) and 25.2 µM (active) and 36.3 µM (active)
same,outcome,[6],inactive
same,AC50,[2],12.8 µM (active) [middle of 5 runs]
same,outcome,[2],inactive
same,outcome,[3],inactive
same,AC50,[4],18.6 µM (active) [middle of 6 runs]
same,AC50,[1],3.69 µM (active) [middle of 8 runs]
same,outcome,[8],inactive
same,AC50,[9],13.8 µM (active)
same,outcome,[9],inactive
same,AC50,[5],3.98 µM (active) [middle of 6 runs]
CC1(C)C(C=C(Cl)Cl)C1C(=O)OC(C#N)c1ccc(F)c(Oc2ccccc2)c1 (configuration not stated),outcome,[3],inactive
same,AC50,[1],2.03 µM (active)
